Screens deposited in PubChem BioAssay by SRMLSC.
Most compounds without a hit are left out; they make up all but 6.6% or so of the library.
Spn PMK inh: S. pneumoniae PMK inhibitors, primary screen, biochemical, mevalonate pathway, pilot trial included; phosphomevalonate kinase (Streptococcus pneumoniae D39); purified PMK, PK/LDH-coupled NADH absorbance 340 nm; 65,000 compounds, 0.49% hits; AID 539, 2006; inhibition, % at 10 µM;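 active = top-ranked compounds by inhibition in the single 10 µM screen, taking a fixed number of the strongest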
DPM-DC inhibit: S. pneumoniae DPM-DC inhibitors, primary screen, biochemical, PK/LDH-coupled NADH fluorescence; calls only at 10 µM; purified DPM-DC; AID 556, 2006; diphosphomevalonate decarboxylase (Streptococcus pneumoniae D39); 65,000 compounds, 0.49% hits;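 active = the 320 compounds with the highest percent inhibition in the single-dose primary screen, excluding strongly autofluorescent ones, cut at about 32% in these data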;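 also: kinetic rate of NADH fluorescence loss reporting ADP formed by the decarboxylase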
MK inhibit: S. pneumoniae MK inhibitors, primary screen, biochemical, PK/LDH-coupled NADH absorbance. mevalonate kinase [Streptococcus pneumoniae D39]. purified MK, PK/LDH-coupled NADH absorbance 340 nm. inhibition, % at 10 µM. 65,000 compounds, 0.48% hits. AID 555, 2006;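 active = ranked among the strongest by inhibition in the single 10 µM screen, a fixed top-ranked set picked for dose follow-up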
Fluor 339 460: intrinsic fluorescence of library compounds, ex339/em460 – biochemical, MLSMR library, data from DPM-DC assay, artefact control, profiling panel. compound autofluorescence, ex339/em460 nm, NADH buffer; hits give high values; 1 = no-compound wells, NADH background. fluorescence fold increase at 10 µM. 65,000 compounds, 5.5% hits. AID 709, 2007;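 active = at 10 µM, mean starting fluorescence two-fold or more over control wells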;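 also: signal is the first read of a kinetic run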
NADH enzymes: inhibitors of PK/LDH coupling enzymes, profiling panel, artefact control, biochemical, MLSMR library; coupled PK/LDH NADH assays, four targets; IC50, µM (titrated, usually from 10 µM); 65,000 compounds, 0.02% hits;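 active = single-dose screening hits from any of four coupled enzyme assays that gave an IC50 when retested across doses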;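 also: the DPM-DC format reads NADH fluorescence rather than 340 nm absorbance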
Hits are given with their value.

What do the screens show for `CC1(C)Cc2ccccc2-c2nc(NCCCO)n(-c3ccccc3)c(=O)c21`?
Spn PMK inh: inactive; MK inhibit: inactive; Fluor 339 460: 2.1; NADH enzymes: inactive

How did O=C(Nc1ccc(-c2nc3cccnc3s2)cc1)c1ccco1 do in these assays?
Spn PMK inh: inactive; MK inhibit: inactive; Fluor 339 460: 2.1; NADH enzymes: inactive

What do the screens show for `Cc1c(O)ccc2c3c(c(=O)oc12)CCC(C)C3` (stereo unspecified)?
Spn PMK inh: inactive; MK inhibit: inactive; Fluor 339 460: 3.67; NADH enzymes: inactive

Results for CCC(OC(=O)c1cc2sccc2n1C)C(=O)NCc1ccco1 (stereo unspecified) ?
Spn PMK inh: inactive; DPM-DC inhibit: inactive; MK inhibit: inactive; Fluor 339 460: inactive; NADH enzymes: inactive

Results for Cn1nc(C(=O)NCC2CCCO2)c2ccccc2c1=O (stereo unspecified) ?
Spn PMK inh: inactive; DPM-DC inhibit: inactive; MK inhibit: inactive; Fluor 339 460: inactive; NADH enzymes: inactive

Results for COc1cccc2cc(-c3cn4cccc(C)c4n3)c(=O)oc12 ?
Spn PMK inh: inactive; DPM-DC inhibit: inactive; MK inhibit: inactive; Fluor 339 460: inactive; NADH enzymes: inactive

How did COc1ccc(CCNC(=O)Cn2cnc3c(nnn3Cc3ccccc3F)c2=O)cc1OC do in these assays?
Spn PMK inh: inactive; DPM-DC inhibit: inactive; MK inhibit: inactive; Fluor 339 460: inactive; NADH enzymes: inactive

Results for N#Cc1nc(COc2ccc(-c3ccccc3)cc2)oc1NCCCN1CCOCC1 ?
Spn PMK inh: inactive; DPM-DC inhibit: inactive; MK inhibit: inactive; Fluor 339 460: inactive; NADH enzymes: inactive

How did COc1ccccc1-c1nc(C(N)=O)c2[nH]c(=O)n(-c3cccc(C)c3)c2n1 do in these assays?
Spn PMK inh: inactive; DPM-DC inhibit: active; MK inhibit: inactive; Fluor 339 460: 3.85; NADH enzymes: inactive

What do the screens show for `CCOC(=O)C(CCc1nnc(N)s1)C(=O)OCC`?
Spn PMK inh: 30; DPM-DC inhibit: inactive; MK inhibit: inactive; Fluor 339 460: inactive; NADH enzymes: inactive

What do the screens show for `Cn1c(=O)c2c(-c3ccccc3)n(N3CCOCC3)cc2n(C)c1=O`?
Spn PMK inh: inactive; DPM-DC inhibit: inactive; MK inhibit: inactive; Fluor 339 460: inactive; NADH enzymes: inactive

Results for CCOc1ccc(-c2cc(C(=O)NCCCN3CCN(CC)CC3)c3ccccc3n2)cc1 ?
Spn PMK inh: inactive; MK inhibit: inactive; Fluor 339 460: 5.2; NADH enzymes: inactive

Results for CC(C)OC(=O)CC(=O)CSc1nc2c(cc1C#N)CCCC2 ?
Spn PMK inh: inactive; MK inhibit: inactive; Fluor 339 460: 3.7; NADH enzymes: inactive

How did COc1ccc(C2C(C#N)=C(/N=C/N3CCN(C)CC3)OC3=C2C(=O)CC(C)(C)C3)cc1OC (stereo unspecified) do in these assays?
Spn PMK inh: inactive; DPM-DC inhibit: inactive; MK inhibit: inactive; Fluor 339 460: inactive; NADH enzymes: inactive

What do the screens show for `CCCCCCn1c(-c2ccco2)nc2oc3cc(OC)ccc3c(=O)c2c1=O`?
Spn PMK inh: inactive; DPM-DC inhibit: inactive; MK inhibit: inactive; Fluor 339 460: inactive; NADH enzymes: inactive

How did O=C(Cc1cccs1)Nc1cccnc1 do in these assays?
Spn PMK inh: inactive; DPM-DC inhibit: inactive; MK inhibit: inactive; Fluor 339 460: inactive; NADH enzymes: inactive

How did COc1ccc(CNc2nc3c(c(C(F)(F)F)n2)CCCCC3)cc1 do in these assays?
Spn PMK inh: inactive; DPM-DC inhibit: inactive; MK inhibit: inactive; Fluor 339 460: inactive; NADH enzymes: inactive

How did O=C(c1nc2nc(-c3ccccc3)cc(C(F)(F)F)n2n1)N1CCOCC1 do in these assays?
Spn PMK inh: inactive; DPM-DC inhibit: inactive; MK inhibit: inactive; Fluor 339 460: inactive; NADH enzymes: inactive

What do the screens show for `Cc1cc(NC(=O)c2cc(C3CC3)on2)no1`?
Spn PMK inh: inactive; DPM-DC inhibit: inactive; MK inhibit: 57.0; Fluor 339 460: inactive; NADH enzymes: inactive

What do the screens show for `COc1cc2nc(N(C)C)nc(N)c2cc1OC`?
Spn PMK inh: inactive; MK inhibit: inactive; Fluor 339 460: 5; NADH enzymes: inactive

Results for COc1ccc(S(=O)(=O)c2c(N)n(Cc3ccco3)c3nc4ccccc4nc23)cc1 ?
Spn PMK inh: inactive; MK inhibit: inactive; Fluor 339 460: 3.8; NADH enzymes: inactive

Results for O=c1c(-c2ccc3c(c2)OCCO3)coc2c(CN3CCOCC3)c(O)ccc12 ?
Spn PMK inh: inactive; MK inhibit: inactive; Fluor 339 460: 3.79; NADH enzymes: inactive

What do the screens show for `CCN(Cc1ccccc1)S(=O)(=O)c1ccc(C(=O)Nc2nnc(-c3ccccc3OC)o2)cc1`?
Spn PMK inh: inactive; MK inhibit: inactive; Fluor 339 460: 3.78; NADH enzymes: inactive

Results for CCOC(=O)C1=C(SCC(=O)Nc2ccccc2)NC(=O)C(C#N)C12CCCCC2 (stereo unspecified) ?
Spn PMK inh: inactive; DPM-DC inhibit: inactive; MK inhibit: inactive; Fluor 339 460: inactive; NADH enzymes: inactive

How did Cc1cccc2cc3c(NC(=O)c4ccccn4)nn(C)c3nc12 do in these assays?
Spn PMK inh: inactive; DPM-DC inhibit: inactive; MK inhibit: inactive; Fluor 339 460: 2.1; NADH enzymes: inactive

How did CCc1nc(NC(C)C)c2oc3ccccc3c2n1 do in these assays?
Spn PMK inh: inactive; DPM-DC inhibit: inactive; MK inhibit: inactive; Fluor 339 460: inactive; NADH enzymes: inactive

How did CCOc1cc2oc(=O)c3c(c2cc1Cl)CCC3 do in these assays?
Spn PMK inh: inactive; DPM-DC inhibit: inactive; MK inhibit: inactive; Fluor 339 460: inactive; NADH enzymes: inactive

Results for CCCOc1nc2c(c(=O)n(C)c(=O)n2C)n1Cc1cccc2ccccc12 ?
Spn PMK inh: inactive; DPM-DC inhibit: inactive; MK inhibit: inactive; Fluor 339 460: inactive; NADH enzymes: inactive

Results for N#Cc1nc(-c2ccccc2Cl)oc1NCc1ccco1 ?
Spn PMK inh: inactive; DPM-DC inhibit: inactive; MK inhibit: inactive; Fluor 339 460: inactive; NADH enzymes: inactive

What do the screens show for `CCc1c(C)nc(SCC(=O)CC(=O)OC(C)C)c(C#N)c1C`?
Spn PMK inh: inactive; DPM-DC inhibit: inactive; MK inhibit: inactive; Fluor 339 460: 2.2; NADH enzymes: inactive

Results for CC(CC(=O)O)NCC1COc2ccccc2O1 (stereo unspecified) ?
Spn PMK inh: 26; DPM-DC inhibit: inactive; MK inhibit: inactive; Fluor 339 460: inactive; NADH enzymes: inactive

How did CCOCC(=O)Nc1cc(-c2cn3cccnc3n2)ccc1C do in these assays?
Spn PMK inh: inactive; MK inhibit: inactive; Fluor 339 460: 5.3; NADH enzymes: inactive

What do the screens show for `COc1ccc(-c2nnc3sc(-c4c(OC)cccc4OC)nn23)cc1`?
Spn PMK inh: inactive; DPM-DC inhibit: inactive; MK inhibit: inactive; Fluor 339 460: inactive; NADH enzymes: inactive

What do the screens show for `CN(Cc1cccs1)C(=O)COc1ccc(-c2nnco2)cc1`?
Spn PMK inh: inactive; DPM-DC inhibit: inactive; MK inhibit: inactive; Fluor 339 460: inactive; NADH enzymes: inactive

How did Cn1c(/C=N/c2nc3ccccc3[nH]2)nc2ccccc21 do in these assays?
Spn PMK inh: inactive; DPM-DC inhibit: inactive; MK inhibit: inactive; Fluor 339 460: inactive; NADH enzymes: inactive
